# High-throughput results as filed in PubChem.
# FH mod: Identification of activators of human fumarate hydratase by quantitative high-throughput screening | 0.22% of 54,000 active | Fumarate hydratase, mitochondrial (Homo sapiens), P07954 | Potency, µM (top dose mostly 79.9 µM), without a hit: top-dose activity change, negative = inhibition, usual class: inhibitors | FH coupled MDH/diaphorase resazurin fluorescence, 15 min; also: potency is read from the fitted curve at half-maximal effect; % is scaled to controls: 0 for no effect and ±100 for the full control effect; the screen sought activators but most active calls are inhibition curves; nearly all actives have a fitted effect of over 45% in size
# GALC G270D up: A Novel Cell-Based Assay to Identify Small Molecules for B -Galactocerebrosidase. P54803. 145M-Twi-hGALC-G270D cells, HMU-beta-Gal fluorescence, 48 h. 0.1% of 45,000 active. Potency, µM (doses to about 57.5 µM), usual class: activators; also: potency is read from the fitted curve at half-maximal effect; 0% is about no effect; nearly all actives have a fitted effect of over 65% in size
#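 qHTS, 1536-well; 145M-Twi-hGALC-G270D cells (WT line also made) in DMEM/F12 + 10% FBS; compound incubation on live cells; HMU-β-gal 0.1 mM final, pH 5.2, NaTC; carbonate stop; fluorescence increase = enhanced residual activity.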
# B2AR arrestin ag: qHTS assay of beta-arrestin-biased ligands of beta2-adrenergic receptor: NCGC Sytravon Library Screen | 44,000 tested, under 10 active | Potency, µM (top dose mostly 46.1 µM), usual class: activators | Beta-2 adrenergic receptor (Homo sapiens), P07550 | HTLA Tango cells, beta-arrestin recruitment, luciferase luminescence, 18 h | AID 1347077, 2019;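 also: potency is read from the fitted curve at half-maximal effect; 0% = DMSO and full agonism = EC100 isoproterenol or metaproterenol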
#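 Receptor–beta-arrestin recruitment read by tTA-responsive luciferase: compound titrations (up to 46 µM) incubated 18 h with Tango cells, then luminescent substrate 15 min at room temperature. Concentration-response fits classified by r2, efficacy and activity.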
# PTAP-TSG101 blk: qHTS Validation Assay for Inhibitors of HIV-1 Budding by Blocking the Interaction of PTAP/TSG101: Sytravon Library Screen | 44,000 tested, under 10 active | Potency, µM (highest dose often 115 µM), usual class: inhibitors | Fluorescence polarization, FITC-PTAP peptide/Tsg101, 20 min | Tumor susceptibility gene 101 protein (Homo sapiens), Q99816; also: potency is read from the fitted curve at half-maximal effect; 0% is about no effect
#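 Compounds pinned into 10 uM Tsg101 binding domain, then 50 nM FITC-PTAP peptide added in pH 7.5 HEPES buffer; FP read after 20 min, room temperature. Total S+P intensity flags fluorescent compounds; active cut-off <25 µM, efficacy <60%.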
# NTMT1 inh: Primary qHTS for Inhibitors of N-terminal methyltransferase 1 (NTMT1): MTaseGlo Assay; NTMT1 MTase-Glo SAH luminescence, purified enzyme; Potency, µM (highest dose often 114 µM), without a hit: at the highest dose activity change, negative = inhibition, actives largely listed as inhibitors; 2.5% of 59,000 active; N-terminal Xaa-Pro-Lys N-methyltransferase 1 (Homo sapiens), Q9BV86;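 also: potency is read from the fitted curve at half-maximal effect; plate controls were DMSO vehicle for no effect and no enzyme for full effect; nearly all actives have a fitted effect of over 65% in size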
# Target sequence (Q9BV86 whole entry, looked up): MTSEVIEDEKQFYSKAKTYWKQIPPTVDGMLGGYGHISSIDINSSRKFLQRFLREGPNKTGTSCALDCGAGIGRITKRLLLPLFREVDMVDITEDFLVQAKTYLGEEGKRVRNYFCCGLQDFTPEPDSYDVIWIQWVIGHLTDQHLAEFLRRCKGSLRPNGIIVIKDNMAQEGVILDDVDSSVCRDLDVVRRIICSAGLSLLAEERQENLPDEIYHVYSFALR
# GALK inh: qHTS Assay for Inhibitors of Human Galactokinase (GALK): NCGC Sytravon Library Screen; AID 1347072, 2019; recombinant GALK, Kinase-Glo ATP luminescence, 1 h; 44,000 tested, under 10 active; Potency, µM (series often up to 57.5 µM), for inactives: at the highest dose activity, negative = inhibition, usual class: inhibitors; P51570;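 also: plate controls were full GALK reaction for no effect and reaction lacking GALK for full effect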
#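 Compounds were pinned into ATP buffer, then GALK-galactose mix was added (final 5 nM enzyme, 35 uM ATP, 100 uM galactose, pH 8.0). After 1 h at room temperature, Kinase-Glo Plus was added and luminescence read.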
# DYRK1A inh-1: Assay for Inhibitors of Dual-Specificity Tyrosine-(Y)-Phosphorylation Regulated Kinase 1A (Kinase-Glo assay); 80% of 100 active; shares compounds with NTMT1 inh; recombinant DYRK1A, Kinase-Glo ATP depletion luminescence; Potency, µM (series often up to 76.9 µM), for inactives: top-dose activity change, negative = inhibition, usual class: inhibitors; AID 2705, 2010
# CLK4 inh-1: Confirmation Assay for Inhibitors of CDC-like Kinase 4 (Kinase-Glo Assay): SAR round 2; 90% of 90 active; recombinant Clk4, Kinase-Glo ATP luminescence, 4.5 h; Potency, µM (titrated, usually from 76.9 µM), without a hit: at the top dose activity, negative = inhibition, hits mostly inhibitors; AID 493204, 2011; shares compounds with NTMT1 inh
# CLK4 inh-2: Kinase Inhibition Study on Inhibitors of CDC-like Kinase 4 (Reaction Biology data): SAR round 2 | 100% of 65 active | AID 504421, 2011 | Potency, µM, actives largely listed as inhibitors | shares compounds with NTMT1 inh | Reaction Biology kinase assay, 10 uM ATP; calls by dose curve
# DYRK1A inh-2: Kinase Inhibition Study on Inhibitors of Dyrk1a (Reaction Biology data); AID 504424, 2011; Potency, µM, most hits filed as inhibitors; 90% of 65 active; Reaction Biology kinase assay, 10 uM ATP; shares compounds with NTMT1 inh;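 active = compounds that showed inhibition of Dyrk1a and received a fitted potency; inactive = compounds that showed no inhibition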
# CLK2 RBC: Kinase Inhibition Study on Inhibitors of CDC-like Kinase 2 (Reaction Biology data). Reaction Biology kinase assay, 10 uM ATP. 90% of 65 active. Potency, µM, actives largely listed as inhibitors. AID 504427, 2011. shares compounds with NTMT1 inh;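 active = compound that inhibits Clk2 kinase in the dose series, with an IC50 potency reported; inactive = no inhibition seen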
# CLK3 inh: Kinase Inhibition Study on Inhibitors of CDC-like Kinase 3 (Reaction Biology data) | recombinant CLK3 kinase assay, 10 uM ATP | Potency, µM, hits mostly inhibitors | shares compounds with NTMT1 inh | 40% of 65 active | AID 504428, 2011;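 active = compounds that inhibited Clk3 enough in the ten-dose series to give a half-maximal potency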
# DYRK1B inh: Kinase Inhibition Study on Inhibitors of Dyrk1b (Reaction Biology data); shares compounds with NTMT1 inh; Recombinant Dyrk1b kinase assay, 10 uM ATP; Potency, µM, hits mostly inhibitors; 80% of 65 active; AID 504429, 2011;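 active = compounds whose dose response shows an inhibitor phenotype against the kinase Dyrk1b; inactive = compounds showing no inhibitor phenotype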
# CLK1 RBC: Kinase Inhibition Study on Inhibitors of CDC-like Kinase 1 (Reaction Biology data). shares compounds with NTMT1 inh. recombinant Clk1 kinase assay, 10 uM ATP. Potency, µM, hits mostly inhibitors. 90% of 65 active. AID 504430, 2011;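 active = compounds that block the splicing kinase Clk1 enough to give a fitted half-inhibition concentration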
# NNMT counter: Counterscreen qHTS for Inhibitors of N-terminal methyltransferase 1 (NTMT1): NNMT MTaseGlo assay; shares compounds with NTMT1 inh; NNMT MTase-Glo luminescence, SAH detection; Potency, µM (titrated, usually from 57.1 µM), for the others: at the top dose activity, negative = inhibition, hits mostly inhibitors; 10% of 120 active; AID 1645878, 2021
# Target sequence (P40261 whole entry, looked up): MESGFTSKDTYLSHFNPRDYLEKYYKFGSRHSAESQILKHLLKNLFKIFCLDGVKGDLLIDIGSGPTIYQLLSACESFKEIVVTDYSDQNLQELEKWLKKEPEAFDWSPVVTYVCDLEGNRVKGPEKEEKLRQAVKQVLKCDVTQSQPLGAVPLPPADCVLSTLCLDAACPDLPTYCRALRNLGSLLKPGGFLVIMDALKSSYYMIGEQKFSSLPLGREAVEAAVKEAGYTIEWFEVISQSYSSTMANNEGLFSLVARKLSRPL
# * marks the source's active call; other numbers are inactive results; i = inactive; u = inconclusive; x = no result shown; ! = not confirmed by another sample; [ ] = remark or other dose. The entries come from a sample that favours hits as a whole. Unless noted, calls follow the shape of the dose curve; as a rule, active = well fitted curve in the direction sought with a large enough effect; inconclusive = small, poorly fitted or top-dose-only effect, or another doubt; inactive = no such curve, though single readings can be large; an effect the other way counts as inactive or inconclusive.
SMILES,FH mod,GALC G270D up,B2AR arrestin ag,PTAP-TSG101 blk,NTMT1 inh,GALK inh,NNMT counter,others
Cc1nc(CN(C)c2ncnc3cc(-c4ccc5c(c4)OCO5)ccc23)cs1,x,x,x,x,u,x,x,DYRK1A inh-1=9.23µM*;CLK4 inh-2=15*;DYRK1A inh-2=i;CLK2 RBC=i;CLK3 inh=i;DYRK1B inh=i;CLK1 RBC=i
CC(C)c1cc2c(c(O)c1O)[C@@]13CCCC(C)(C)[C@@H]1[C@H](OC3=O)C2=O,u,x,x,x,-10.0%[29.8 µM],x,u,
Cc1ccsc1CN(C)c1ncnc2ccc(-c3ccc([C@@H](C)O)o3)cc12,x,x,x,x,8.91µM*!,x,x,CLK4 inh-1=0.164µM*
Nc1ccc(C(=O)Nc2cccc(-c3nc(N4CCOCC4)c4oc5ncccc5c4n3)c2)cn1,-10.1%,x,x,x,10.7%,x,-17.8%,
Cc1nc(CNc2ncnc3ccc(-c4oc(-c5ccccc5)nc4C)cc23)cs1,x,x,x,x,u,x,x,DYRK1A inh-1=u
CCN(CCN(C)C)C(=O)CNCc1cc(C(N)=O)ccn1,u,x,x,x,6.8%[57.5 µM],x,x,
Cc1nc(CN=C2NC3=C(C(=O)CCC3)C(c3[nH]ncc3Cl)N2)cs1 (stereo unspecified),x,x,x,x,-3.3%[57.5 µM],x,x,
